Reference: PubChem BioAssay AID430 (Sanford-Burnham Center for Chemical Genomics, 2006)
Screen size: about 63,000 compounds; about 1,100 (1.7%) were called active. Rule as the data show it: active = cytotoxicity above about 50%; inactive = the rest. Many of the other results were omitted from the sample, so actives are more common in it than they were. Potency and affinity values are given separately.

assay: cytotoxicity in HPDE-C7 cells, cell-based, fluorescence, HTS (AID 430); conditions: HPDE-C7 pancreatic duct cells viability, at 10 µM, stronger effect = higher value;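 also: cells exposed to compound for 48 hours before viability readout; 0% = vehicle and 100% = reference cytotoxic drug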

Structure (SMILES)	cytotoxicity
FC(F)(F)c1cc(-c2ccco2)nc(NCc2ccco2)n1	0.5% (inactive)
COc1ccc(Cc2nc(-c3cccs3)no2)cc1OC	5.9% (inactive)
CCOC(=O)c1ccccc1NCN1C(=O)CSC1=O	-1.8% (inactive)
CCc1ccc(NC(=O)CSC2=C(C#N)C(c3ccco3)C3=C(CCCC3=O)N2)cc1 (centres undefined)	-0.7% (inactive)
O=C(CCN1Cc2ccccc2C1)c1ccc2c(c1)OCCO2	-7.3% (inactive)
O=C(Cn1cnc2ccccc2c1=O)NCc1ccco1	-1% (inactive)
Cc1cc(C)n2nc(C(=O)NCc3ccco3)nc2n1	11.2% (inactive)
O=c1oc(-c2cc3ccccc3o2)nc2sc3c(c12)CCCC3	51.3% (active)
O=C(NCCCn1ccnc1)c1cn(-c2ccccc2)nc1-c1ccccc1	-1.6% (inactive)
O=C(NC1CC2CCCC(C1)N2S(=O)(=O)c1ccccc1)c1ccccc1 (centres undefined)	-1.3% (inactive)
CC(C)COC(=O)C(N)C(C(=O)OCC(C)C)c1ccccc1 (centres undefined)	-6.4% (inactive)
Cc1ccc(SCCC(=O)NCC2CCCO2)cc1 (centres undefined)	-5.9% (inactive)
CCN1CCN(c2nc3ccccc3nc2C(C#N)C(=O)OCc2ccccc2)CC1 (centres undefined)	58% (active)
O=C1Cc2ccccc2N1c1ccccc1	-6.3% (inactive)
CC(=O)Nc1ccc(C(=O)Nc2ccc(S(=O)(=O)NCC3CCCO3)cc2)cc1 (centres undefined)	-3.3% (inactive)
O=C(c1coc(=O)c(Br)c1)N1CCOCC1	-0.3% (inactive)
CC(NS(=O)(=O)c1ccc(OCC(=O)N2CCOCC2)c(Cl)c1)c1ccccc1 (centres undefined)	3.2% (inactive)
O=P(c1ccccc1)(c1ccccc1)C(c1ccco1)N1CCOCC1 (centres undefined)	-5.8% (inactive)
CC(=O)c1c(C)nc(-c2ccc3c(c2)OCO3)n1O	-6.2% (inactive)
O=C(O)C1CC(=O)N(c2ccc(F)c(F)c2)C1 (centres undefined)	-4.7% (inactive)
COc1ccc(C(C#N)N2CCCCC2)cc1OC (centres undefined)	-1.7% (inactive)
COc1cccc(Oc2cncnc2-c2ccc(OC)cc2O)c1	20.3% (inactive)
CCOC(=O)c1c(C)oc2c1cc(O)c1ccccc12	15.4% (inactive)
CCN(CCNC(=O)c1cccc(N2CCCC2=O)c1)c1ccccc1	-9.5% (inactive)

Structure (SMILES)	cytotoxicity
COc1ccc(NC(=O)c2nc[nH]c2C(=O)Nc2ccccc2C)cc1	55.3% (active)
CN1CCN(c2nc(-c3ccccc3)c3cc(Cl)ccc3n2)CC1	4.2% (inactive)
CCc1ccc(-c2nc(C(N)=O)c3[nH]c(=O)n(-c4ccccc4OC)c3n2)cc1	52.3% (active)
N#Cc1ccc(-c2ccco2)nc1SCC(=O)c1ccc(Cl)cc1	21.1% (inactive)
COC(=O)c1cc2ccsc2n1Cc1nc(-c2ccc(OC)cc2)oc1C	-7% (inactive)
CC(C)c1ccc2c(c1)C(=O)NC(C)(C)C2	1.8% (inactive)
COc1cc(CC(=O)Oc2ccc3c(c2)OCO3)cc(OC)c1OC	28.4% (inactive)
CCOCCCNC(=O)C(c1ccc(Cl)cc1)N1CCN(C(=O)c2ccco2)CC1 (centres undefined)	-11.6% (inactive)
O=C(NCc1ccco1)C1CN(S(=O)(=O)c2ccccc2)CCN1S(=O)(=O)c1ccccc1 (centres undefined)	-23.1% (inactive)
O=C(NCCC1=CCCCC1)C1CCCN(S(=O)(=O)c2cnc[nH]2)C1 (centres undefined)	-2.1% (inactive)
CC(NC(=O)Nc1nccs1)(C(F)(F)F)C(F)(F)F	-4.1% (inactive)
CC1(C)CC(=O)C2=C(C1)Oc1ncn(CCCn3ccnc3)c(=N)c1C2c1ccccc1 (centres undefined)	5.8% (inactive)
Cc1ccc(Cl)cc1N1CCN(Cc2nc3c(c(=O)[nH]c(=O)n3C)n2Cc2ccccc2F)CC1	112% (active)
CCC(=O)N1CCN(CCN=CC2=C(O)CC(C)(C)CC2=O)CC1	5.7% (inactive)
CCCCc1ccc(CC(=O)O)cc1	-6.3% (inactive)
O=C(OCc1cc(-c2ccccc2)no1)c1ccc2ccccc2n1	-17.4% (inactive)
O=C(O)c1oc2ccc(Br)cc2c1-n1cccc1	57.8% (active)
CC(C)(C)NS(=O)(=O)c1ccc2nc(NC(=O)Cc3cccs3)sc2c1	68.7% (active)
Fc1cccc(Cl)c1Cn1nnc(-c2ccc3c(c2)OCO3)n1	-6.1% (inactive)
CCn1c(C(=O)NCc2cccnc2)cc2sc(Cl)cc21	1.8% (inactive)
COc1ccc(-c2cc(O)cc(O)c2)cc1	-7.5% (inactive)
CCCCNc1ncnc2c1cnn2-c1ccc(Cl)cc1	72.3% (active)
CCOC(=O)c1ccc(-n2[nH]c(-c3ccccc3)cc2=O)cc1	66.3% (active)
CCCCOC(=O)C(C)Nc1n[nH]c(=O)[nH]c1=O (centres undefined)	8.9% (inactive)

Structure (SMILES)	cytotoxicity
CC1(C)Cc2c(C#N)c(N3CCN(C(=O)c4ccco4)CC3)nc(-c3ccco3)c2CS1	51.7% (active)
CCc1nnc(NC(=O)c2ccc(S(=O)(=O)N(CCOC)CCOC)cc2)o1	-20.2% (inactive)
Cc1nnc(SC(=O)N2c3ccccc3Sc3ccccc32)s1	-38% (inactive)
O=C(CCN1c2ccccc2Sc2ccccc21)OCc1nnc(-c2ccccc2)o1	5.5% (inactive)
O=C(CSc1n[nH]c(=O)[nH]c1=O)c1ccccc1	5% (inactive)
COc1ccc(C(=O)N(Cc2nc(-c3ccc(C)cc3)no2)C2CCCCC2)cc1OC	9.2% (inactive)
Cc1cccc(Cn2cnc3c(nnn3Cc3ccc(F)cc3)c2=O)c1	1.3% (inactive)
CCOC(=O)N1CCN(Cc2nc3c(c(=O)[nH]c(=O)n3C)n2Cc2cc(C)ccc2C)CC1	-12.2% (inactive)
Cc1ccccc1NC(=O)c1nc[nH]c1C(=O)NCc1ccccc1	-22.2% (inactive)
COCCN(CCOC)C(=O)CCn1c(=O)oc2ccccc21	-0.2% (inactive)
COc1ccc(OC)c(S(=O)(=O)n2nc(-c3ccccc3)cc2N)c1	-13.7% (inactive)
COC(=O)CN1C(=O)CC(C)(C)S(=O)c2ccccc21 (centres undefined)	-9.1% (inactive)
O=C(Nc1ccccc1Cl)c1c(F)c(F)c(F)c(F)c1F	-8.2% (inactive)
Nc1c(C(=O)NCCN2CCOCC2)c2nc3ccccc3nc2n1CCc1ccccc1	7.5% (inactive)
CCOC(=O)C1C(=O)CC(C)(O)C(C(=O)OCC)C1c1ccccc1OC (centres undefined)	-17.4% (inactive)
Cc1nc(-c2ccccc2)cc(N2CCCC2)n1	-14.7% (inactive)
CC(=O)C1=C(O)C(=O)N(Cc2ccco2)C1c1ccc(F)cc1 (centres undefined)	-1.4% (inactive)
CCN(Cc1ccccc1)S(=O)(=O)c1ccc(C(=O)Nc2nnc(C3CC3)o2)cc1	4.1% (inactive)
Cc1nn2c(N3CCN(C(=O)c4ccco4)CC3)cc(C(C)(C)C)nc2c1-c1ccccc1	75.8% (active)
CC[C@]1(O)C[C@@H]2CN(CCc3c([nH]c4ccccc34)[C@@](C(=O)OC)(c3cc4c(cc3OC)N(C)[C@H]3[C@@](O)(C(=O)OC)[C@H](OC(C)=O)[C@]5(CC)C=CCN6CC[C@]43[C@@H]65)C2)C1	67.3% (active)
CCOc1ccccc1CNC(=O)C1CCN(c2nc3ccccc3o2)CC1	-9.3% (inactive)
COC(=O)c1ccc(Sc2ccc(C)cc2)c(N)c1	9.4% (inactive)
CC(C)Cn1c(N)c(C(=O)NCCN2CCOCC2)c2nc3ccccc3nc21	-16.3% (inactive)
COc1cc2c(cc1OC)C1=C(C#N)CN(CC(=O)O)CN1CC2	-4.5% (inactive)

Structure (SMILES)	cytotoxicity
Cc1ccc(C2c3c(-c4ccccc4O)n[nH]c3C(=O)N2Cc2ccncc2)cc1 (centres undefined)	-3.9% (inactive)
O=C(Cn1cc2c(n1)CCCC2)NCCc1ccccc1	-13% (inactive)
COc1ccc(C2C3=C(N=C4SCC(=O)N42)c2ccccc2CC3)cc1OC (centres undefined)	19.3% (inactive)
CSc1nc(C2CC2)cc(-c2cccs2)c1C#N	63.4% (active)
Cn1nc(-c2ccc(N3CCCCC3)c(NC(=O)c3ccco3)c2)c2ccccc2c1=O	64.9% (active)
CCOc1ccc(C2CC(=O)NC(SCC(=O)OC)=C2C#N)cc1 (centres undefined)	5.6% (inactive)
Cn1c(NCCCN2CCOCC2)nc2c1c(=O)n(Cc1ccc(Cl)c(Cl)c1)c(=O)n2C	44% (inactive)
O=S(=O)(c1ccc(Oc2ccc(-c3nnco3)cc2)nc1)N1CCC(Cc2ccccc2)CC1	62.7% (active)
O=C(NCCCN1CCCC1=O)NC12CC3CC(CC(C3)C1)C2	-16.8% (inactive)
COc1cc2c(O)c3c(c(-c4ccc5c(c4)OCO5)c2cc1OC)C(=O)OC3	82.2% (active)
CCOc1cccc(/C(O)=C2/C(=O)C(=O)N(CCOC)C2c2ccc(C)o2)c1 (centres undefined)	-8% (inactive)
CCOC(=O)Cc1csc(NC(=O)c2cccc(N3C(=O)CCC3=O)c2)n1	-14.9% (inactive)
CCCn1c(CN2CCN(C(=O)OCC)CC2)nc2c1c(=O)n(C)c(=O)n2C	-8.2% (inactive)
COc1cccc(NC(=O)N2CCN(c3ccc(C(F)(F)F)cn3)CC2)c1	1% (inactive)
Cc1cc(Nc2ccccc2)nc(-c2ccccc2O)n1	-2.9% (inactive)
C=CS(=O)(=O)c1ccc(Oc2ccc(S(=O)(=O)C=C)cc2)cc1	93.9% (active)
Cn1c(N2CCCCC2)nc2c1c(=O)n(Cc1cccc(Br)c1)c(=O)n2C	-15.8% (inactive)
CCN1CCN(C(C(=O)NC2CCCC2)c2ccc(Cl)cc2)CC1 (centres undefined)	9.1% (inactive)
CCc1ccc2[nH]c(=O)c(CN(Cc3ccc(OC)cc3)Cc3nnnn3CCOC)cc2c1	9.3% (inactive)
Cc1[nH]c2ccccc2c1C(=O)CN1CCCCC1CCO (centres undefined)	-11.2% (inactive)
COCCn1c(=N)c(C(=O)NCCc2ccccc2)cc2c(=O)n3cccc(C)c3nc21	-51.7% (inactive)
O=C1C(SC(F)(F)C(F)F)=C(C(F)(F)F)OC2C3C=CC(C3)C12 (centres undefined)	3.6% (inactive)
